Test results reported in PubChem BioAssay (NCATS).
Results filed as inconclusive are left out. Active and inactive are the calls of the source. Unless noted, the call rests on the fitted dose curve; in most records, active means well fitted curve in the direction sought with a large enough effect; inconclusive means small, poorly fitted or top-dose-only effect, or another doubt; inactive means no such curve, though single readings can be large; an effect the other way counts as inactive or inconclusive.

Key:
[1] = qHTS Assay for Lipid Storage Modulators (AID 1519; calls by dose curve); settings: Drosophila S3 cells, BODIPY lipid droplet/cell ratio, laser cytometry, cells loaded with oleic acid; for activity change, negative = inhibition: at 57.5 µM (top of the series)
Summary of the method: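 Cells seeded at 5,000 per well were treated with compounds over a concentration series and loaded with oleic acid (400 uM, as added). Lipid droplet fluorescence (488 nm excitation, 500-530 nm channel) was read by laser-scanning cytometry and normalized to 20 uM Triacsin C.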

[2] = tested on: HIV-1 nucleocapsid protein NCp7 (binding to TG oligonucleotide); experiment: HIV Nucleocapsid (AID 346; call rule not given here;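 further: potency means the concentration at half of the fitted maximal effect; potency is for inhibitors that block NC binding and lower polarization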); settings: HIV-1 NC / fluorescein-TGTGTGTG probe, fluorescence polarization
Summary of the method: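 Inhibition of nucleocapsid binding to single-stranded 5'-TGTGTGTG probe (10 nM) was measured by fluorescence polarization after 1 hr at room temperature with 100 nM protein under high-salt, zinc-containing, reducing conditions.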

[3] = target: Lysosomal acid glucosylceramidase (Homo sapiens) (UniProt P04062); experiment: Glucocerebrosidase-p2 (AID 348; in the data active means potency below about 10 µM; further: potency means the concentration at half of the fitted maximal effect); settings: purified GBA, blue fluorogenic substrate, 40 min
Summary of the method: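 Compounds titrated from 0.6 nM upwards against 0.2 nM enzyme in pH 5.9 citric acid/KH2PO4, taurocholate, tween-20; blue fluorogenic substrate 80 uM, 40 min room temperature, stopped and read Ex 365/Em 440 for AC50.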

[4] = AP1 Signaling Pathway (AID 357; active means well fitted curve in either direction with a large enough effect, not every such curve was filed as active; further: on the % scale 0 is the no-effect control and ±100 the full control effect)
Summary of the method: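 AP-1-bla ME-180 cells with beta-lactamase reporter under AP-1 response element, stimulated with EC50 EGF; compounds titrated, 5 hours at 37 degrees Celsius. CCF4 read at 460/530 nm ratio; positive and negative modulators judged by AC50.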

[5] = Stat Signaling Pathway (AID 446; active means well fitted curve in either direction with a large enough effect, not every such curve was filed as active;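 further: ME-180 cervical cancer cells given 40 pM IL-6 alongside compound; SIE-controlled beta-lactamase reporter measured as 460/530 nm FRET emission ratio; on the % scale 0 is the no-effect control and ±100 the full control effect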)
Summary of the method: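 Screening format detects activators and inhibitors alike: ME-180 SIE-bla cells stimulated at 40 pM IL-6 for 5 hrs with compound, then dual-emission beta-lactamase read at 405 nm excitation.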

[6] = target: Glucocorticoid receptor (Homo sapiens) (UniProt P04150); experiment: GR-EFC Redistribution (AID 451; calls by dose curve; further: potency means the concentration at half of the fitted maximal effect); settings: CHO-K1 GR-EFC translocation, beta-gal luminescence, 2 h
Summary of the method: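 CHO-K1 cells stably expressing nuclear-localized β-gal enzyme acceptor and GR fused C-terminally to the enzyme donor fragment; ligand-driven nuclear translocation restores β-gal by complementation. Compounds titrated up to 46 uM final, 2 h at 37 °C; luminescence read.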

[7] = target: Mitogen-activated protein kinase 10 (Mus musculus) (UniProt Q61831); experiment: JNK3 AlphaScreen Assay (AID 530; active means well fitted curve in either direction with a large enough effect, not every such curve was filed as active;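 further: kinase came from lysate of stimulated human HepG2 cells; signal reports phosphorylation of biotinylated GST-cJun 1-79 at Ser73 with 10 µM ATP; on the % scale 0 is the no-effect control and ±100 the full control effect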)
Summary of the method: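 Inhibitors reduce antibody binding to phosphorylated biotin-cJun, lowering AlphaScreen luminescence. Lysates from HepG2 cells pre-activated by IL-1beta plus TNF-alpha supplied JNK3; compounds were titrated.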

[8] = target: 3',5'-cyclic-AMP phosphodiesterase 4B (Homo sapiens) (UniProt Q07343); experiment: qHTS Assay for Inhibitors of PDE-IV (AID 607; active means well fitted activation curve with a large enough effect in the main read-out, with a control signal flat, not every such curve was filed as active; further: % of control where 0% means no effect)
Summary of the method: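 The readout is membrane depolarisation from a cAMP-sensing CNG channel, detected with a potential dye at ex 535/em 590. Cells were HEK293-derived (endogenous PDE-IV) at 1000 cells/well, titrated up to 22.9 uM final.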

[9] = target: Cytochrome P450 3A4 (Homo sapiens) (UniProt P08684); experiment: qHTS Assay for Activators of Cytochrome P450 3A4 (AID 885); further: nearly all actives have a fitted effect of over 65% in size
Summary of the method: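 Steps: enzyme/substrate mix dispensed; compound added, 10 min RT; NADPH regeneration solution added, 60 min RT; luciferin detection buffer stops reaction; 20 min later luminescence measured.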

[10] = Primary qHTS for small molecule stabilizers of the endoplasmic reticulum resident proteome: Secreted ER Calcium Modulated Protein (SERCaMP) assay (AID 1508630); further: on the % scale 0 is the no-effect control and ±100 the full control effect
Summary of the method: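 GLuc-SERCaMP-expressing SH-SY5Y cells, pretreated 16 h with compound, are challenged with thapsigargin to empty ER calcium stores; after 4 h, coelenterazine is added directly to the medium and luminescence is imaged.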

[11] = target: DNA repair nuclease/redox regulator APEX1 (Homo sapiens) (UniProt P27695); experiment: qHTS Validation Assay for Inhibitors of the Human Apurinic/apyrimidinic Endonuclease 1 (APE1) (AID 1705)
Summary of the method: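 Substrate: 50 nM final fluorophore/quencher THF-abasic duplex. Enzyme preincubated with compounds 15 min, RT. Progress derived from fluorescence difference, third minus first kinetic read.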

[12] = target: Endonuclease 4 (Escherichia coli (strain K12)) (UniProt P0A6C1); experiment: Counterscreen for APE1 Inhibitors: qHTS Validation Assay for Inhibitors of Endonuclease IV (AID 1708); further: on the % scale 0 is the no-effect control and ±100 the full control effect
Summary of the method: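 Concentration-response counterscreen run identically to the APE1 assay: 15 min room-temperature preincubation of 2 nM enzyme with compound, reaction started with 50 nM quenched abasic DNA, progress taken from kinetic fluorescence.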

[13] = qHTS for differential inhibitors of proliferation of Plasmodium falciparum line 7G8 (AID 1815);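 further: potency means the concentration at half of the fitted maximal effect; parasite growth measured after three days of incubation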
[14] = qHTS for differential inhibitors of proliferation of Plasmodium falciparum line GB4 (AID 1816); settings: Potency: Plasmodium falciparum GB4 proliferation inhibition;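 further: potency means the concentration at half of the fitted maximal effect; parasite growth measured after 72 h incubation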
[15] = qHTS for differential inhibitors of proliferation of Plasmodium falciparum line 3D7 (AID 1876); further: potency means the concentration at half of the fitted maximal effect
[16] = qHTS for differential inhibitors of proliferation of Plasmodium falciparum line D10 (AID 1877);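 further: potency means the concentration at half of the fitted maximal effect; parasites grown with compound for 72 h before DNA staining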
[17] = qHTS for differential inhibitors of proliferation of Plasmodium falciparum line Dd2 (AID 1882); settings: Potency: Plasmodium falciparum Dd2 proliferation inhibition; further: potency means the concentration at half of the fitted maximal effect; nearly all actives have a fitted effect of over 65% in size
Summary of the method: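 Dd2-infected erythrocytes (0.3% parasitemia, 2.5% hematocrit final) incubated with compound 72 h at 37 C, 5% CO2; lysed with saponin/Triton buffer containing SYBR Green I, incubated overnight in the dark, then read by fluorescence (485/535 nm). Normalized to 0.29 uM artemisinin and DMSO.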

[18] = qHTS for differential inhibitors of proliferation of Plasmodium falciparum line W2 (AID 1883); settings: Potency: Plasmodium falciparum W2 proliferation inhibition;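 further: potency means the concentration at half of the fitted maximal effect; parasites grown with compound for 72 h before lysis and staining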
[19] = qHTS for differential inhibitors of proliferation of Plasmodium falciparum line HB3 (AID 1886); settings: Potency: Plasmodium falciparum HB3 proliferation inhibition;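 further: potency means the concentration at half of the fitted maximal effect; parasites grown with compound for 72 h before SYBR Green readout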
[20] = target: Ferritin light chain (Equus caballus) (UniProt P02791); experiment: qHTS Validation Assay for Identification of Novel General Anesthetics (AID 2323); further: on the % scale 0 is the no-effect control and ±100 the full control effect
Summary of the method: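 Normalized fluorescence response, scaled between free 1-AMA and 1-AMA/apoferritin complex, fitted to a four-parameter Hill equation for concentration-effect values. Binding mix: 10 uM horse-spleen apoferritin, 50% saturated 1-AMA in PBS; read 380/535 nm after 10 min.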

[21] = target: ATP-dependent DNA helicase Q1 (Homo sapiens) (UniProt P46063); experiment: qHTS Validation Assay for Inhibitors of RecQ-Like Dna Helicase 1 (RECQ1) (AID 2353);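 further: plate controls were DMSO vehicle for no effect and enzyme-free control for full effect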
Summary of the method: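 50 nM RECQ1T1 preincubated 15 min with compound in Tris pH 8.0 buffer with MgCl2, DTT, Tween-20 and 2.5 ug/ml poly(dI-dC); started with 200 nM TAMRA/BHQ-2 forked duplex and 2 mM ATP. Unwinding read as fluorescence (525/598 nm), two reads 2 h apart.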

[22] = target: RecQ-like DNA helicase BLM (Homo sapiens) (UniProt P54132); experiment: qHTS Validation Assay for Inhibitors of Bloom's syndrome helicase (BLM) (AID 2364);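 further: plate controls were DMSO vehicle for no effect and enzyme-free control for full effect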
Summary of the method: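 BLM 50 nM in 25 mM Tris-HCl pH 8.0, 5 mM NaCl, 2 mM MgCl2, 1 mM DTT, 0.01% Tween-20, 2.5 ug/ml poly(dI-dC); 15 min cpd preinc, RT. Start: 200 nM forked DNA + 2 mM ATP (final). TAMRA read, 2 reads 2 h apart.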

[23] = Validation screen for inhibitors of Lassa infection (AID 463096; calls by dose curve; further: on the % scale 0 is the no-effect control and ±100 the full control effect)
[24] = Validation screen for small molecules that induce DNA re-replication in MCF 10A normal breast cells (AID 463097); further: 0% is about no effect; nearly all actives have a fitted effect of over 60% in size
Summary of the method: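 Following 48 hr compound incubation (37 C, 5% CO2), MCF 10A cells receive Hoechst for 40 min at 37 C. Nuclei are then scanned (excitation 405 nm, emission 500-530 nm) for total fluorescence intensity.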

[25] = Quantitative high throughput screen for delayed death inhibitors of the malarial parasite plastid, 96 hour incubation (AID 488745); further: potency means the concentration at half of the fitted maximal effect; nearly all actives have a fitted effect of over 70% in size
Summary of the method: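 Luciferase-expressing P. falciparum in erythrocytes (2% hematocrit, 0.1% parasitemia) incubated with compound for 96 h at 37 C, 5% CO2, in RPMI 1640 with 0.5% Albumax. Growth inhibition read as decreased luminescence.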

[26] = Quantitative high throughput screen for delayed death inhibitors of the malarial parasite plastid, 48 hour incubation (AID 488752); further: potency means the concentration at half of the fitted maximal effect; nearly all actives have a fitted effect of over 65% in size
Summary of the method: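 Erythrocytes infected with firefly luciferase-expressing P. falciparum (2% hematocrit, 0.1% parasitemia) cultured with compound for 48 h at 37 C, 5% CO2, in RPMI 1640/0.5% Albumax. Growth inhibition read as loss of luminescence.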

[27] = target: M-phase phosphoprotein 8 (Homo sapiens) (UniProt Q99549); experiment: qHTS Validation Assay for Inhibitors for MPP8 Chromodomain Interactions with Methylated Histone Tails (AID 488949); further: potency means the concentration at half of the fitted maximal effect; nearly all actives have a fitted effect of over 55% in size
Summary of the method: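 Chemiluminescent proximity assay: histidine-tag capture via nickel acceptor beads, biotin peptide via streptavidin donor beads. Protein and peptide each at 50 nM, pH 7.4, with 30 min incubations at room temperature for complex formation, compound exposure and bead binding.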

[28] = target: Transient receptor potential cation channel subfamily V member 1 (Homo sapiens) (UniProt Q8NER1); experiment: HTS Assay for Compounds that Act as Enhancers of the Vanilloid Receptor 1 (AID 488979); further: 0% is about no effect
Summary of the method: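 TRPV1-expressing cells loaded with Fluo-8 calcium dye; compounds added and calcium influx read kinetically for 3 min (agonist phase), then capsaicin at EC20 added and read 2 min more for enhancement. Fluorescence ex 480/em 520 nm.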

[29] = target: Thyrotropin-releasing hormone receptor (Homo sapiens) (UniProt P34981); experiment: qHTS for Small Molecule Agonists and Allosteric Enhancers of Human TRH Receptor: Validation Screen for Agonists (AID 493127;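 active means calcium activation more than 3 SD above the typical response in the agonist read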; further: 0% is about no effect); settings: TRH receptor agonist cell assay; at 2 µM; stronger effect = higher value
Summary of the method: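 TRHR cells loaded with fluo-8 calcium dye; FDSS kinetic fluorescence (Ex 480/Em 530) read at 1 s/cycle after 23 nL compound addition. Agonist-mode calcium response recorded before the 10 nM TRH (EC20) addition.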

[30] = target: Galactokinase (Homo sapiens) (UniProt P51570); experiment: qHTS Validation Assay for Inhibitors of Human Galactokinase (GALK) (AID 493189); further: 0% is about no effect
Summary of the method: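 Enzyme activity is inferred from ATP consumption: human GALK phosphorylates galactose (100 uM) using 35 uM ATP for 1 h at room temperature, and luciferase-based Kinase-Glo Plus reports unconsumed ATP.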

[31] = target: Voltage-gated inwardly rectifying potassium channel KCNH2 (Homo sapiens) (UniProt Q12809); experiment: qHTS Assay for Small Molecule Inhibitors of the Human hERG Channel Activity (AID 588834);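 further: potency means the concentration at half of the fitted maximal effect; lower thallium flux fluorescence means stronger hERG block; nearly all actives have a fitted effect of over 50% in size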
Summary of the method: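 Blockade is seen as reduced FluxOR thallium-flux fluorescence in U2OS cells expressing hERG from a BacMam construct, in Opti-MEM with 2% FCS. Concentration-response data fitted to the Hill equation for AC50.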

[32] = measured here: cell count channel max response
[33] = measured here: lipid channel max response

3',5'-cyclic-AMP phosphodiesterase 4B (Homo sapiens), sequence (Q07343 whole entry, looked up): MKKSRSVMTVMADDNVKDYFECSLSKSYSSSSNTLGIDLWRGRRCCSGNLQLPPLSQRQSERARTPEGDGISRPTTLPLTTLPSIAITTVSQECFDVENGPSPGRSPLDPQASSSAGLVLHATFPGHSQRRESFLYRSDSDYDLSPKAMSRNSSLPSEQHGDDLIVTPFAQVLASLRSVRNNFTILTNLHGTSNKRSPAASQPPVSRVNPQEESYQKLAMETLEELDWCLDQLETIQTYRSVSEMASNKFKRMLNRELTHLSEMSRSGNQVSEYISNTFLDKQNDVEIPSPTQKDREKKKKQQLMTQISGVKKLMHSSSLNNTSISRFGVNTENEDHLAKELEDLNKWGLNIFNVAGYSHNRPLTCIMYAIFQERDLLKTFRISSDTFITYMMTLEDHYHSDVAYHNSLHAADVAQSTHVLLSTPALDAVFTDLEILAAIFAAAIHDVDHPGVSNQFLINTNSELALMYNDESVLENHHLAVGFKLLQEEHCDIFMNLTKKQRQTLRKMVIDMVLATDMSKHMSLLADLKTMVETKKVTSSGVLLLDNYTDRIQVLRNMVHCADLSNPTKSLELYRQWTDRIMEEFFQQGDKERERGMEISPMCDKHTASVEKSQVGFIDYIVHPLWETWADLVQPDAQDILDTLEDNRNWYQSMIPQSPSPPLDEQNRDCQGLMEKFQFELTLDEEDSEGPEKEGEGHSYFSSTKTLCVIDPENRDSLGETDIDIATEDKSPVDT
Transient receptor potential cation channel subfamily V member 1 (Homo sapiens), sequence (Q8NER1 whole entry, looked up): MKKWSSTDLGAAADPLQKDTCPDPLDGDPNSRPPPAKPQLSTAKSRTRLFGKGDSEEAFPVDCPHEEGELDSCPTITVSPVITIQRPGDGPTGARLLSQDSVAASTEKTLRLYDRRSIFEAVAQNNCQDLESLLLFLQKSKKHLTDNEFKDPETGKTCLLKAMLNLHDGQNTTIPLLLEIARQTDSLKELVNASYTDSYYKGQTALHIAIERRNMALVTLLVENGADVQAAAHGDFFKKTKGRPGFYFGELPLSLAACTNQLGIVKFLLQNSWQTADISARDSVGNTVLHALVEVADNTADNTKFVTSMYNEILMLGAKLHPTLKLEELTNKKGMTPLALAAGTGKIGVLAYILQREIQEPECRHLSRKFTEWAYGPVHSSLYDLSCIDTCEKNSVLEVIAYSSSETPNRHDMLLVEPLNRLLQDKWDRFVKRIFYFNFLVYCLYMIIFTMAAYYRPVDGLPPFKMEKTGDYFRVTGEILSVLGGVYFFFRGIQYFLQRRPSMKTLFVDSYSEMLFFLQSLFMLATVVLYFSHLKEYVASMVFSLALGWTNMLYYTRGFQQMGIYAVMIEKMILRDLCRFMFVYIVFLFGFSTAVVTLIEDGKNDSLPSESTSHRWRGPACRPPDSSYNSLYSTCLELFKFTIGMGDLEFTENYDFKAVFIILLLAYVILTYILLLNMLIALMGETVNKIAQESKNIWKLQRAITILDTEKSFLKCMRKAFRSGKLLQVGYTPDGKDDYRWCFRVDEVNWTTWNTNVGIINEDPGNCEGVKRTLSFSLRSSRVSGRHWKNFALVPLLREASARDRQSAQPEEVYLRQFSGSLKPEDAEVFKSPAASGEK
Voltage-gated inwardly rectifying potassium channel KCNH2 (Homo sapiens), sequence (Q12809 whole entry, looked up): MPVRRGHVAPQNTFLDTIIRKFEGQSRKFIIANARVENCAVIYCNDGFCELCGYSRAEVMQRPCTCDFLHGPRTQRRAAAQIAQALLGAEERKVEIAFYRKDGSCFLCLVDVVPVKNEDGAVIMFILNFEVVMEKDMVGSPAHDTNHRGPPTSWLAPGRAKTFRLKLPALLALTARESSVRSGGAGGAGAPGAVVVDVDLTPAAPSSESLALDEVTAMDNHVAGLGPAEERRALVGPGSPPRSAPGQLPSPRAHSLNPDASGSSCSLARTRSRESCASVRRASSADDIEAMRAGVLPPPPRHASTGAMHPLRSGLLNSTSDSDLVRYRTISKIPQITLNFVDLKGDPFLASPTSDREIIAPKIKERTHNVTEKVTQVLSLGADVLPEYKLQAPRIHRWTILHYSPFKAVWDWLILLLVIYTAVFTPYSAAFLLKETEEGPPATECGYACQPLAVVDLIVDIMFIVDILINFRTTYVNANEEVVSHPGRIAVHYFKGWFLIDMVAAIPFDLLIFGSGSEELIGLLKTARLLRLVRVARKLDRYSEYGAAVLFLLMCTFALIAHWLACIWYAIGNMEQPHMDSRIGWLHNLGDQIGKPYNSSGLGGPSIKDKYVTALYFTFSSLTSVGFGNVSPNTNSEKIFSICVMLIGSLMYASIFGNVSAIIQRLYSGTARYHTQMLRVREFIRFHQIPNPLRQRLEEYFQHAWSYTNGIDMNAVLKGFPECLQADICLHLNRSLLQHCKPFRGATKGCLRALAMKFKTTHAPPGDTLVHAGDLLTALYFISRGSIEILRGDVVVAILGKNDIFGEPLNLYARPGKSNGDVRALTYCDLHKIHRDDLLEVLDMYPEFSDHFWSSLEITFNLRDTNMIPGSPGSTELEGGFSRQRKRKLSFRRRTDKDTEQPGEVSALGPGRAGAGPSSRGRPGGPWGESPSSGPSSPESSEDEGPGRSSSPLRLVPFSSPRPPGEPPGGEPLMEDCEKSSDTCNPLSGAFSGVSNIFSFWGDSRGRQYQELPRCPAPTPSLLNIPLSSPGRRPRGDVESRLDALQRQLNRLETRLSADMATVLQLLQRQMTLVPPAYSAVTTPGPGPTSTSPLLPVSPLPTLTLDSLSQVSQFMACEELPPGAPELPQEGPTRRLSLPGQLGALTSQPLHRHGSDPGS
DNA repair nuclease/redox regulator APEX1 (Homo sapiens), sequence (P27695 whole entry, looked up): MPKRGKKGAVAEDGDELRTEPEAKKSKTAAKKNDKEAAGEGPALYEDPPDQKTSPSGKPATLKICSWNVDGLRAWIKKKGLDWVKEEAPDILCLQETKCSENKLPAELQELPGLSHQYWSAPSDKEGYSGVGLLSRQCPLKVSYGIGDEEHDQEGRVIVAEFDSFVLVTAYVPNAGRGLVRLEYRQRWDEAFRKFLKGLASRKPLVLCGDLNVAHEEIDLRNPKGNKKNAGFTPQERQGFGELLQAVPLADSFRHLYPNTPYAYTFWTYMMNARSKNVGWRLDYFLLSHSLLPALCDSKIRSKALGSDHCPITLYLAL
Galactokinase (Homo sapiens), sequence (P51570 whole entry, looked up): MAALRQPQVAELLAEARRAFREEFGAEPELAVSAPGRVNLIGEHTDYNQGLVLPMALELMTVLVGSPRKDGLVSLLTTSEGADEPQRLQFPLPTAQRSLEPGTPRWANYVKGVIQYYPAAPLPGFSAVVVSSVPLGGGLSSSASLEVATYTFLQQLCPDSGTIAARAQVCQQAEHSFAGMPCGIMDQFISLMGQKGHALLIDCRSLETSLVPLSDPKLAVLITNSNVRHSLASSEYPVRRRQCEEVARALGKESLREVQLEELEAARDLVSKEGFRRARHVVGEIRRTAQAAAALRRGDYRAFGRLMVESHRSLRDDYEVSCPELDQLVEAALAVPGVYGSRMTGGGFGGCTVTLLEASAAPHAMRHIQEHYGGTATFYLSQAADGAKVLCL
Cytochrome P450 3A4 (Homo sapiens), sequence (P08684 whole entry, looked up): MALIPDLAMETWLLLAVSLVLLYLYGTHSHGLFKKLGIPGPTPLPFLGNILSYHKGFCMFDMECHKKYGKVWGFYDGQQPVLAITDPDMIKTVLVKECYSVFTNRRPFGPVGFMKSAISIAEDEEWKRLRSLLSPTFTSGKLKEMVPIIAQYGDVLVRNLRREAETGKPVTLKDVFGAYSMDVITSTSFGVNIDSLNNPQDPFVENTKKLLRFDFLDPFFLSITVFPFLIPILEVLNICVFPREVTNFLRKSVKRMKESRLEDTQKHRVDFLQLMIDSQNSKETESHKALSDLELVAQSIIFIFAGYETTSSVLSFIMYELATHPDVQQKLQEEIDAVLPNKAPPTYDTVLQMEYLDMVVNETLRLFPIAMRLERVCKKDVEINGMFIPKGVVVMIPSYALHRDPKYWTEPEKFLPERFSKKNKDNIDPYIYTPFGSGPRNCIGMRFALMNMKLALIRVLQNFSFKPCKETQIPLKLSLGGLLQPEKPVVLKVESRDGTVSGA
Lysosomal acid glucosylceramidase (Homo sapiens), sequence (P04062 whole entry, looked up): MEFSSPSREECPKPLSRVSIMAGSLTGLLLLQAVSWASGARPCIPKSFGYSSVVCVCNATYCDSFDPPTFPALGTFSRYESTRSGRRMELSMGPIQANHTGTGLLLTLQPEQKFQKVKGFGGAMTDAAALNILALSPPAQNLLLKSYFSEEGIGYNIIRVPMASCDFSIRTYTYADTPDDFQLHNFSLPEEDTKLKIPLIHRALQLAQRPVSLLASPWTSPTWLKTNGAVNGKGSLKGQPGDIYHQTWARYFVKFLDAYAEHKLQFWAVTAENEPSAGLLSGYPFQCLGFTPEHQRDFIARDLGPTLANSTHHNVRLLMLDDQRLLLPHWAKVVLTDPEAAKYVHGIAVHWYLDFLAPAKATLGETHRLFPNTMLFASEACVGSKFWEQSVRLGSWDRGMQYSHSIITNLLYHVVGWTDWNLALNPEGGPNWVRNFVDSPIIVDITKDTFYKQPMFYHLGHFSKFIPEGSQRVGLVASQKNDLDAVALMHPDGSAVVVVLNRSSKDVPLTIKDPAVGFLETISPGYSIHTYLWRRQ
Ferritin light chain (Equus caballus), sequence (P02791 2-175 limits assumed): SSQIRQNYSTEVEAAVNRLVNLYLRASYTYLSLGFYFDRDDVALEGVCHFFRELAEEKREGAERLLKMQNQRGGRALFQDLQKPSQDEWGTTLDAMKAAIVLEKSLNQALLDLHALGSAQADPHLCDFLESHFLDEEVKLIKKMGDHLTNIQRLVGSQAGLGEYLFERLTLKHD

NC(N)=N/N=C\c1c(Cl)cccc1Cl
22.6%: max response [1, 33]
inactive: activity change, negative = inhibition [1] 6.25%
12.3%: max response [1, 32]

O=C(Oc1ccccc1)N1CCC2(CCN(Cc3ccncc3)CC2)CC1
inactive: Potency [2] > 20 µM | Potency [3] > 11.4 µM | outcome [4] | outcome [5] | Potency [6] > 46 µM | outcome [7] | Potency [8] | Potency [9] | outcome [10]

COc1ccc2cc1Oc1ccc(cc1)CC1c3cc(c(OC)cc3CCN1C)Oc1c(OC)c(OC)cc3c1C(C2)N(C)CC3 (configuration not stated)
6.79%: max response [1, 33]
inactive: activity change, negative = inhibition [1] 6.58%
-1.03%: max response [1, 32]

CCCN1CCc2cc(O)cc3c2C1Cc1ccc(O)c(O)c1-3 (configuration not stated)
inactive: Potency [11] | Potency [12] | Potency [20] | outcome [21] | outcome [22] | Potency [23] | Potency [24] | outcome [28] | activation [29] 0.375% | outcome [30] | outcome [10]
active: Potency [13] 5.01 µM | Potency [14] 3.16 µM | Potency [15] 2.51 µM | Potency [16] 3.98 µM | Potency [17] 8.91 µM | Potency [18] 3.55 µM | Potency [19] 3.55 µM | Potency [25] 3.29 µM | Potency [26] 8.28 µM | Potency [27] 31.6 µM | Potency [31] 7.08 µM
